In PubChem BioAssay (NCI):
This is part of a sample that, as a whole, favours compounds with a hit. Of some 79,000 tested, about 15% had one in any assay. Values without a mark were called inactive. Calls of active or inactive are those of the source. Rule as the data show it: active = growth inhibition above about 70%; inactive = the rest. Where a SMILES comes first, the peptide text is derived from it. [ ]: non-standard residue; d: D form. The star is where a group is joined. ξ: configuration not given here. Boc = CC(C)(C)OC(=O)*; ξV = CC(C)C(N)C(=O)O; OBn = c1ccc(CO*)cc1

Experiments:
[1] = NCI Yeast Anticancer Drug Screen. Data for the rad50 strain (AID 155);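 also: 0% = growth of vehicle-only cultures of the same strain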; details: S. cerevisiae rad50 strain growth inhibition; at 50.0 µM; stronger effect = higher value
How it was run: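 Cells are treated with compound, grown, and their growth is then scored against vehicle-only cultures of the same repair-deficient yeast strain.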

[2] = NCI Yeast Anticancer Drug Screen. Data for the mec2-1 strain (AID 157); details: S. cerevisiae mec2-1 strain, at 50.0 µM, stronger effect = higher value
How it was run: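 Compounds were applied to mec2-1 yeast cells. Their growth was then compared with that of vehicle-treated cultures to give growth inhibition.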

[3] = NCI Yeast Anticancer Drug Screen. Data for the sgs1 mgt1 strain (AID 161);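 also: 0% = growth of cultures given vehicle only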; details: S. cerevisiae sgs1 mgt1 strain, at 50.0 µM, stronger effect = higher value
How it was run: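 This yeast growth screen uses a strain with defined DNA-repair lesions; compound-treated growth is compared with vehicle-treated growth.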

[4] = NCI Yeast Anticancer Drug Screen. Data for the cln2 rad14 strain (AID 165);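 also: 0% = growth equal to vehicle treated cultures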; details: S. cerevisiae cln2 rad14 strain, at 50.0 µM, stronger effect = higher value
How it was run: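 Strain: cln2 rad14 yeast, altered in cell cycle control and DNA damage repair. Read-out: growth inhibition vs vehicle.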

[5] = NCI Yeast Anticancer Drug Screen. Data for the bub3 strain (AID 167); details: S. cerevisiae bub3 mutant strain, at 50.0 µM, stronger effect = higher value
How it was run: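 Part of a panel of yeast mutants defective in DNA damage repair or cell cycle regulation. Each strain is grown with compound, and inhibition is calculated relative to solvent-treated cultures.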

[6] = NCI Yeast Anticancer Drug Screen. Data for the mlh1 rad18 strain (AID 175); details: S. cerevisiae mlh1 rad18 strain growth inhibition; at 50.0 µM; stronger effect = higher value
How it was run: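 A repair-deficient yeast strain is exposed to test compound, and growth is scored relative to vehicle-treated controls.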

Structure (SMILES) | growth inhibition [1] | growth inhibition [2] | growth inhibition [3] | growth inhibition [4] [%] | growth inhibition [5] | growth inhibition [6]
O=c1c2ccccc2c2cc3nc4ccc([N+](=O)[O-])cc4c(=O)n3c3cccc1c23 | -0.15% | -2.65% | -15.7% | 6.15 | -4.9% | -10.4%
CO[C@@H]1C=C[C@@]23c4cc5c(cc4CN(C[C@@H]2O)[C@H]3C1)OCO5 | 3.95% | -26.1% | -11.9% | 14.8 | -16.1% | -59.4%
CCOC(=O)CC(CC(=O)OCC)(C(=O)OCC)C(=O)OCC | -2.2% | 4.45% | 8.55% | -57.2 | -17.3% | -1.95%
C#CCOC(=O)c1ccc(C(=O)OCC#C)cc1 | 11.9% | -17.3% | -9.3% | 8.35 | 3.15% | -20.7%
CCCC(=O)Oc1cccc(C)c1 | 15.7% | 4.75% | 0.1% | 14.6 | 0.1% | -17.8%
CC1=C(C(=O)NCc2ccccc2)C(c2cccc([N+](=O)[O-])c2)C(C(=O)NCc2ccccc2)=C(C)N1 | 19.6% | 17.2% | 9.05% | 22.7 | 19.2% | 33.7%
S=c1[nH]ncn1/N=C/c1ccccc1Cl | 23.6% | 37% | 54.4% | 22.9 | -5.65% | 37.6%
Cc1occc1C(=S)Nc1ccc(Cl)c(OCC(=O)OC(C)(C)C)c1 | 49% | 50.6% | 49.2% | 40.2 | 46.6% | 38.9%
COc1ccc(C(c2cc3c(cc2O)OCO3)n2ccnc2)cc1 (stereo not given) | 9.45% | 11.8% | 12.3% | -55.5 | 12.1% | 4.9%
CC1CCCCC1NC(=O)c1ccccc1 (stereo not given) | -12% | -10.6% | -5.2% | -34.8 | -13.7% | -3.1%
Cc1ccc2c(c1)c1ccc3c(c1n2C)C(=O)C=CC3=O | 3.25% | 30.7% | 74.8% (active) | 2.55 | 62.6% | 74% (active)
N#CC1(C#N)C(c2ccccc2)C1(C#N)C(N)=O (stereo not given) | -13.2% | 11.4% | -22.9% | -20.6 | -6.7% | -27.5%
O=C(c1ccccc1)N1C2C3CC(OCc4ccccc4)(OCc4ccccc4)C(O3)C21 (stereo not given) | -8.35% | -3.3% | -16.4% | -12.6 | 16.8% | -9.95%
CC(C)[Si]1(C(C)C)OCC2OC(n3c(C(=O)c4ccccc4)cc(=O)[nH]c3=O)CC2O[Si](C(C)C)(C(C)C)O1 (stereo not given) | -2.2% | 5.7% | 17.5% | 24.4 | 17.9% | 6.35%
O=C(O)c1cccc(-c2nn[nH]n2)c1 | 2.75% | 0.5% | -4.55% | -55 | 0.25% | -2.7%
CC1OC(OCC2OC(Oc3c(-c4ccc(O)cc4)oc4cc(O)cc(O)c4c3=O)C(OC3OC(C)C(O)C(O)C3O)C(O)C2O)C(O)C(O)C1O (stereo not given) | -13.7% | -21.2% | -2.2% | 2.75 | -2.9% | 5.6%
CC(=O)OC1/C=C(\C)C(OC(C)=O)C/C=C(/C)CCC2C(/C=C/C1=O)C2(C)C (stereo not given) | 78.9% (active) | 74.4% (active) | 78.1% (active) | 64.1 | 71.2% (active) | 74% (active)
CC12NC(=O)NC1(C)NC(=O)N2 (stereo not given) | -8.85% | -6.3% | -35.9% | -38.9 | -29.6% | 11.6%
CC1=C(C(=O)Nc2ccccc2C)C(c2ccccc2C)C(C(=O)Nc2ccccc2C)=C(C)N1 | 67.2% | 62.6% | 51.8% | 27.3 | 64.3% | 57.7%
CC(C)C(NC(=O)OC(C)(C)C)C(=O)NCC(=O)OCc1ccccc1 (stereo not given) (Boc-[ξV]-Gly-OBn) | -37.9% | -36% | 12.2% | -3.3 | -8.6% | -21.6%

Structure (SMILES) | growth inhibition [1] | growth inhibition [2] | growth inhibition [3] | growth inhibition [4] [%] | growth inhibition [5] | growth inhibition [6]
O=c1[nH]c2c(Cl)cc(Cl)c(Cl)c2c2ccccc12 | -0.45% | 7.65% | 1.5% | -18.4 | 21.1% | 4.85%
CC(C)(C)OC(=O)CN1C(=O)CCC1=O | 6.25% | 8.65% | 20.2% | -26.1 | 4.45% | -5.15%
Cc1nc(CC#N)n[nH]1 | 24.5% | 18% | 17.1% | 11.3 | 24.8% | 19.7%
O=C(O)CCn1ccc2ccccc21 | 3.65% | -0.55% | 4.8% | 5.9 | 3.1% | 1.6%
Cc1ccc(S(=O)(=O)OCC23CCC(CO)(CC2)CC3)cc1 | 9.75% | -2.45% | -0.85% | 15.7 | 27.2% | 14.2%
CCCCCC(/C=C/c1ncccc1OCCCCCC(=O)O)=N\NC1=NCCN1 | 16.8% | -17.6% | -13.6% | -25.4 | -44.6% | 11.7%
O=C(O)COc1ccccc1Cl | 34.6% | 13.3% | 22.5% | 19.8 | 26.1% | 11.8%
CCN(CC)CCCNc1c2ccccc2nc2ccccc12 | 13.7% | 22.8% | 9.2% | 51.6 | -8.1% | 7%
OC(C1CCCCCCCCCC1)C(O)C1CCCCCCCCCC1 (stereo not given) | -35.5% | -38.6% | 2.8% | 15.3 | -38% | -8.85%
CCCCOC(=O)C(C)OC(=O)Nc1ccccc1 (stereo not given) | 5.85% | 23.4% | 16.1% | -52.6 | 18.6% | 12%
N#CN(Cc1ccccc1)Cc1ccccc1 | -1.25% | 23.7% | 7.75% | 0.6 | 10.7% | 4%
CC(=O)OCC12C(OC(C)=O)C(=O)C3C(OC(C)=O)C14OC3(C)COC(=O)c1cccnc1C(C)C(C)C(=O)OC(C(OC(C)=O)C2OC(C)=O)C4(C)O (stereo not given) | -24.6% | -31.4% | -24.1% | 7.85 | -16.1% | -85%
O=C(Nc1cccc([N+](=O)[O-])c1)C(=O)C(C(=O)c1ccccc1F)C1OC(=O)C2C=CC=CC21 (stereo not given) | 5.5% | 15.9% | 16.1% | 11.7 | -32.9% | -19.9%
C=C(C)CNC(C)=O | -7.75% | 3% | 0% | 0 | 3.4% | 1.95%
Clc1ccc(C2ON=C(c3ccccc3)N2C23CC4CC(CC(C4)C2)C3)cc1 (stereo not given) | -23.2% | -27% | -24.1% | -0.3 | -11.9% | -0.75%
O=C(Oc1ccn(C2OC(CO)C(O)C2O)c(=O)c1)C12CC3CC(CC(C3)C1)C2 (stereo not given) | 36.1% | 11.6% | 25.2% | 25.4 | 0.95% | 36.2%
CC(c1ccccc1)C1OCC(CCCCO)O1 (stereo not given) | -7.9% | -20.2% | -10.7% | 0.55 | -15.1% | -20.1%
CSc1nc2c(cnn2C)c(=O)[nH]1 | 14.7% | -1.95% | 3.3% | -4.55 | 10.5% | 24.6%
C/C(=N\Nc1ccc([N+](=O)[O-])cc1[N+](=O)[O-])C1(C)CC=CCC1C (stereo not given) | -3.9% | -3.35% | 0.4% | 6.05 | -1.7% | -1.45%
CCOC(=O)CC[Si](CC)(CC)CC | 0.25% | -13.8% | 1.7% | -28.5 | -15.3% | -1.45%
